The values that follow come from ChEMBL document CHEMBL4808148, “HDAC6 screening dataset using tau-based substrate in an enzymatic assay yields selective inhibitors and activators” (2021).

Experiment [1] addresses T1, Protein deacetylase HDAC6 (Homo sapiens) (UniProt Q9UBN7).
T1 sequence (whole entry): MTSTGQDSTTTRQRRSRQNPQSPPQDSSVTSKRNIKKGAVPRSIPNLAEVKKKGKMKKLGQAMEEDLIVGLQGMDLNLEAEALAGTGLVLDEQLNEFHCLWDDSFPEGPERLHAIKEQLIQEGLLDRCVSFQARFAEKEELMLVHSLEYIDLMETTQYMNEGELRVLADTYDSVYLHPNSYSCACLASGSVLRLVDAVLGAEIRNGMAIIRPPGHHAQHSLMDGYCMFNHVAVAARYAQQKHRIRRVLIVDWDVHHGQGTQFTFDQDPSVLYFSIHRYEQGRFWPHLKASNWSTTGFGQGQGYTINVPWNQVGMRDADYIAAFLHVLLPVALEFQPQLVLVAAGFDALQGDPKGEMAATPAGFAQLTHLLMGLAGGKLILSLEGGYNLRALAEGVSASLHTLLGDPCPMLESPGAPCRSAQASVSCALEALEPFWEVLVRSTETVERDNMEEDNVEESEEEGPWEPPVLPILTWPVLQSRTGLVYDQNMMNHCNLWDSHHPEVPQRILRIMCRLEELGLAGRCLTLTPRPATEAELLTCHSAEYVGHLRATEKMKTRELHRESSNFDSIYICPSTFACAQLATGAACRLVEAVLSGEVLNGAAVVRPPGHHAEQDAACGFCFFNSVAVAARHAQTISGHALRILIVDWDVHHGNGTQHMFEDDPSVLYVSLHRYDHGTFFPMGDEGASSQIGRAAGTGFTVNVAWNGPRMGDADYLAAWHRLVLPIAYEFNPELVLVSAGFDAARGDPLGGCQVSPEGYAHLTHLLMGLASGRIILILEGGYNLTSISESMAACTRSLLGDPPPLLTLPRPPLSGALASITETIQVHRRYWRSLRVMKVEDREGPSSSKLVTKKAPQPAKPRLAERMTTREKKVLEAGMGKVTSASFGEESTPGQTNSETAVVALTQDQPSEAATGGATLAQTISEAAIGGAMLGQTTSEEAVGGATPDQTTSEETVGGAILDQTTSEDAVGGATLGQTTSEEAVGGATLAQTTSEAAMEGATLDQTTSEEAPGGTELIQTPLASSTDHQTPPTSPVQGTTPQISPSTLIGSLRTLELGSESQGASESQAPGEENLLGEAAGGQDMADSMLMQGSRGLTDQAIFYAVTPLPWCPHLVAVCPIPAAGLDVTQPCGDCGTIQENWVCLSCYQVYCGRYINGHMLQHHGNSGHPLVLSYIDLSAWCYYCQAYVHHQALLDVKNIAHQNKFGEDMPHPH
The note with it: at 10 µM.

Experiment [2] has as its target Protein deacetylase HDAC6 (Homo sapiens) (UniProt Q9UBN7). The note with it: at 10 µM. This is another data set of the same source.

Screen size: about 5,600 compounds; about 390 (7%) showed an effect of 50% or more. This is one part of a sample in which strong results are shown more often than they occur.

What is called inhibition is the drop in the measured response relative to a control, in per cent. As to `O=C1N[C@@H]2[C@@H](O)[C@@H](O)[C@H](O)[C@@H](CO)N2C1=O`, the inhibition in experiment [1] came to -6.81%.
`O=C(NOCCO)c1ccc2cncn2c1Nc1ccc(I)cc1F`: the inhibition in experiment [1] came to 1.39%.
Consider `CCCCCCCCCCCCCCCCCC[S+](CCC)c1ccccc1C(=O)OCC` (stereo not drawn), for which the inhibition in experiment [1] turned out to be 21%.
As for `NC(=S)N/N=C/c1coc2ccccc2c1=O`, in experiment [1], the inhibition is 54.7%.
On to `Cc1ccc(NC2=NCCN2)c(Cl)c1`, for which, in experiment [1], the inhibition came to 7.22%.
`CC1(C)OC(=O)C(OCC2CC2)=C1c1ccc(S(C)(=O)=O)cc1`: the inhibition in experiment [1] worked out at -6.89%.
Turning to `C=C1/C(=C\C=C2/CCC[C@]3(C)[C@@H]([C@H](C)/C=C/[C@H](C)C(C)(C)O)CC[C@@H]23)C[C@@H](O)C[C@@H]1O`, in experiment [1], the inhibition stood at -3.96%.
As for `Cc1ccc(=O)n(-c2ccc(O)cc2)c1`, in experiment [1], the inhibition was 1.55%.
Still for that read-out and setting: for `O=C(Nc1cccc(Cl)c1)c1ccccn1` the value was 104%; for `Nc1nc(=O)c2sc(=O)n([C@@H]3O[C@H](CO)[C@@H](O)[C@H]3O)c2[nH]1`, 7.72%.
In the case of `CCOC(=O)[C@@](C)(N)Cc1ccc(O)c(O)c1`, the inhibition in experiment [1] was 35%.
Take `Fc1ccccc1CNCc1ccc(-c2ccnc3[nH]ccc23)cc1`: the inhibition in experiment [1] was 44.7%.
On to `CNC(=O)c1ccccc1Nc1nc(Nc2ccc3c(c2OC)CCC[C@H](N2CCN(CCO)CC2)C3)ncc1Cl`, for which, in experiment [1], the inhibition is 11.5%.
On the same count and under the same terms, for `CCC(=O)NO` the value was 83.8%.
On to HYALURONIC ACID, CHEMBL5314376, for which the inhibition in experiment [2] is -9.36%.
Consider `Oc1ccccc1`, for which, in experiment [1], the inhibition came to 7.92%.
On to `CC(C)(C)c1[nH]cnc1/C=c1\[nH]c(=O)/c(=C/c2ccccc2)[nH]c1=O`, for which the inhibition in experiment [1] came out at 77.4%.
On to `CCN1C[C@H](C)n2c(c(O)c3c(=O)n(Cc4ccc(F)c(Cl)c4)nc(C(=O)NC)c32)C1=O`, for which the inhibition in experiment [1] is 19.2%.
As to `Cc1ncc(C[n+]2csc(CCOP(=O)(O)OP(=O)(O)O)c2C)c(N)n1`, the inhibition in experiment [1] was 37.8%.
Regarding `N#[N+]/C=C(\[O-])CC[C@H](N)C(=O)O`, the inhibition in experiment [1] stood at 28.2%.
As for `O=C(NCCN1CCC(n2c(=O)[nH]c3ccccc32)CC1)c1cc2cc(F)ccc2[nH]1`, the inhibition in experiment [1] was 22.7%.
Turning to `O=C1C=Cc2cc(Br)ccc2C1=O`, the inhibition in experiment [1] is 48.5%.
As to `Oc1ncc(N(CCCl)CCCl)c(O)n1`, the inhibition in experiment [1] is 2.6%.
Still for that read-out and setting: in the case of `CN(C)C(=O)CCSC(SCCC(=O)O)c1cccc(/C=C/c2ccc3ccc(Cl)cc3n2)c1` (stereo not drawn) it was 10.8%; in that of `CC(C)OC(=O)Nc1cccc(Cl)c1`, 81%.
With `CC(C(=O)O)c1ccc(-c2ccccc2)c(F)c1` (racemic), the inhibition in experiment [1] stood at 13.4%.
Still for that read-out and setting: for `CCCCCCCCCC(=O)OCCN1CCN(CCCN2c3ccccc3Sc3ccc(C(F)(F)F)cc32)CC1` the value was 1.38%.
Regarding `Cc1cc(C)cc(NC(=O)Cc2ccc(OC(C)(C)C(=O)O)cc2)c1`, the inhibition in experiment [1] is -3.44%.
Still for that read-out and setting: for `OCCN1CCN(CCCN2c3ccccc3Sc3ccc(C(F)(F)F)cc32)CC1` the value was 86.6%; for `CN[C@@H]1Cc2cccc3[nH]c(=O)n(c23)C1`, 4.82%.
The same measure, in the same setting: for `CCOc1ccc(/C=C2\NCCc3cc(OCC)c(OCC)cc32)cc1OCC` the value was 7.94%; for `COc1nc(N)nc2c1ncn2[C@@H]1O[C@H](CO)[C@@H](O)[C@@H]1O`, 35.9%.
As for `C[N+]1(CC2CC2)[C@@H]2C[C@@H](OC(=O)[C@H](CO)c3ccccc3)C[C@H]1[C@@H]1O[C@@H]12` (stereo partly drawn), the inhibition in experiment [1] is -9.14%.
Regarding `OC[C@H]1O[C@H](O)C[C@@H](O)[C@@H]1O`, in experiment [1], the inhibition was -3.53%.
Turning to `CC(OC(=O)NCC1(CC(=O)O)CCCCC1)OC(=O)C(C)C` (stereo not drawn), in experiment [1], the inhibition was found to be 3.02%.
On to `Nc1ncnc2c1ncn2[C@@H]1O[C@H](COP(=O)(O)OP(=O)(O)OP(=O)(O)O)[C@@H](O)[C@H]1O`, for which the inhibition in experiment [1] is -7.9%.
For the compound `CO/N=C(\C(=O)N[C@@H]1C(=O)N2C(C(=O)O)=C(CSc3nc(C)c(CC(=O)O)s3)CS[C@H]12)c1csc(N)n1`, the inhibition in experiment [1] was found to be 2.2%.
For the compound `O=C(OCCN1CCOCC1)c1cccnc1Nc1cccc(C(F)(F)F)c1`, the inhibition in experiment [1] came out at 62%.
As to `COc1ccc(-c2cnc3c(-c4cccc5ncccc45)cnn3c2)cc1`, the inhibition in experiment [1] was -9.41%.
Consider `CO/N=C(\C(=O)N[C@@H]1C(=O)N2C(C(=O)O)=C(CSC(=O)c3ccco3)CS[C@H]12)c1csc(N)n1`, for which the inhibition in experiment [1] was 22.4%.
In the case of `CC(C)(CO)CCCCCCC(C)(C)CO`, the inhibition in experiment [1] is 17.3%.
For `Oc1cccc(Nc2ccc(Nc3cccc(O)c3)nn2)c1`, the inhibition in experiment [1] worked out at 79.8%.
In the case of `Cc1nc2c(c(=O)[nH]1)CSCC2`, the inhibition in experiment [1] stood at 36%.
With `CC(=O)Oc1c(C)cccc1C(=O)O`, in experiment [1], the inhibition was 17%.
For the compound `CCC1=C[C@@H]2CN3CCc4c([nH]c5ccccc45)[C@@](C(=O)OC)(C2)[C@@H]13`, the inhibition in experiment [1] turned out to be 2.61%.
Regarding `CC(C)(C)NCC(O)c1cc(Br)no1` (stereo not drawn), the inhibition in experiment [1] was 18.5%.
For the compound `O=C(O)[C@@H](c1ccc(OCc2ccc3ccccc3n2)cc1)C1CCCC1`, the inhibition in experiment [1] came out at 93.6%.
Still for that read-out and setting: for `NC(=S)N/N=C/c1ccncc1` the value was 22.9%.
